From PubChem BioAssay AID1159580 (chemical genetic matrix, 2015)
The campaign covered roughly 5,500 compounds. About 2,000 (36%) were called active. Inconclusive results (about 18%) are left out. No stated cut-off is given here; in the data, active means normalized growth mostly below about 0.91 (no sharp cut-off); inconclusive means no clear call, values can overlap the other calls; inactive means mostly above about 0.92. This is one part of the list.

Test: chemical genetic growth profiling, strain panel (AID 1159580);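 further: tested at 20 µM; growth read once vehicle control cultures reached saturation at 30 °C; 1 = growth at the plate median or of vehicle wells; lower values mean less growth of the strain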
Conditions: growth OD

Measured: normalized growth

C[C@H]1[C@H](C)CC[C@]2(CO)CC[C@]3(C)C(=CCC4[C@@]5(C)CC[C@H](O)C(C)(C)C5CC[C@]43C)[C@H]12 (some centres not stated)
inactive: S. cerevisiae deletion strains, locus YKL009W, strain mrt4, active compounds read low 1.01 | S. cerevisiae deletion strains, locus YKL068W, active compounds read low 1.02 | S. cerevisiae deletion strains, locus YKL085W, strain MDH1 (second series), active compounds read low 1.04 | S. cerevisiae deletion strains, locus YKL085W, strain MDH1, active compounds read low 1.04 | S. cerevisiae deletion strains, locus YKL160W, strain elf1, active compounds read low 0.995 | S. cerevisiae deletion strains, locus YKL190W, strain CNB1, active compounds read low 1.01 | S. cerevisiae deletion strains, locus YKR001C, strain vps1, active compounds read low 1.03 | S. cerevisiae deletion strains, locus YKR026C, strain gcn3, active compounds read low 0.997 | S. cerevisiae deletion strains, locus YKR091W, strain srl3, active compounds read low 0.988 | S. cerevisiae deletion strains, locus YLL001W, strain dnm1, active compounds read low 1.01 | S. cerevisiae deletion strains, locus YLL026W, active compounds read low 1.01 | S. cerevisiae deletion strains, locus YLL041C, strain sdh2, active compounds read low 1 | S. cerevisiae deletion strains, locus YLR027C, strain aat2, active compounds read low 0.976 | S. cerevisiae deletion strains, locus YLR039C, strain RIC1, active compounds read low 1.08 | S. cerevisiae deletion strains, locus YLR058C, strain SHM2, active compounds read low 1.02 | S. cerevisiae deletion strains, locus YLR102C, strain apc9, active compounds read low 1.02 | S. cerevisiae deletion strains, locus YLR113W, strain HOG1, active compounds read low 0.967 | S. cerevisiae deletion strains, locus YLR221C, strain rsa3, active compounds read low 0.986 | S. cerevisiae deletion strains, locus YLR258W, strain gsy2, active compounds read low 0.989 | S. cerevisiae deletion strains, locus YLR262C, strain YPT6 (second series), active compounds read low 1.04 | S. cerevisiae deletion strains, locus YLR262C, strain YPT6, active compounds read low 1.08 | S. cerevisiae deletion strains, locus YLR268W, strain sec22, active compounds read low 1.03 | S. cerevisiae deletion strains, locus YLR320W, strain mms22, active compounds read low 0.987 | S. cerevisiae deletion strains, locus YLR330W, strain CHS5, active compounds read low 1.01 | S. cerevisiae deletion strains, locus YLR342W, strain FKS1 (second series), active compounds read low 1 | S. cerevisiae deletion strains, locus YLR342W, strain FKS1, active compounds read low 0.989 | S. cerevisiae deletion strains, locus YLR357W, strain rsc2, active compounds read low 0.999 | S. cerevisiae deletion strains, locus YLR370C, strain arc18, active compounds read low 1 | S. cerevisiae deletion strains, locus YLR371W, strain rom2, active compounds read low 1.03 | S. cerevisiae deletion strains, locus YLR384C, strain iki3, active compounds read low 0.974 | S. cerevisiae deletion strains, locus YLR418C, strain cdc73, active compounds read low 1.03 | S. cerevisiae deletion strains, locus YML016C, strain PPZ1, active compounds read low 1.02 | S. cerevisiae deletion strains, locus YML032C, strain rad52, active compounds read low 1.02 | S. cerevisiae deletion strains, locus YML120C, strain ndi1, active compounds read low 0.988 | S. cerevisiae deletion strains, locus YML124C, strain tub3, active compounds read low 1.03 | S. cerevisiae deletion strains, locus YMR058W, strain fet3, active compounds read low 1 | S. cerevisiae deletion strains, locus YMR078C, strain ctf18, active compounds read low 1.03 | S. cerevisiae deletion strains, locus YMR125W, strain sto1, active compounds read low 1.01 | S. cerevisiae deletion strains, locus YMR129W, active compounds read low 0.988 | S. cerevisiae deletion strains, locus YMR205C, strain PFK2, active compounds read low 0.98 | S. cerevisiae deletion strains, locus YMR223W, strain ubp8, active compounds read low 1.02 | S. cerevisiae deletion strains, locus YMR231W, strain pep5, active compounds read low 1 | S. cerevisiae deletion strains, locus YMR263W, strain SAP30, active compounds read low 1.01 | S. cerevisiae deletion strains, locus YMR307W, strain GAS1, active compounds read low 1.06 | S. cerevisiae deletion strains, locus YNL067W, strain RPL9B, active compounds read low 1.01 | S. cerevisiae deletion strains, locus YNL071W, strain lat1, active compounds read low 0.995 | S. cerevisiae deletion strains, locus YNL183C, strain NPR1, active compounds read low 0.967 | S. cerevisiae deletion strains, locus YNL209W, strain ssb2, active compounds read low 0.988 | S. cerevisiae deletion strains, locus YNL233W, strain BNI4, active compounds read low 1.01 | S. cerevisiae deletion strains, locus YNL248C, strain rpa49, active compounds read low 1 | S. cerevisiae deletion strains, locus YNL250W, strain rad50, active compounds read low 1.04 | S. cerevisiae deletion strains, locus YNL271C, strain bni1, active compounds read low 1.02 | S. cerevisiae deletion strains, locus YNL298W, strain CLA4, active compounds read low 1.01 | S. cerevisiae deletion strains, locus YNL307C, strain MCK1, active compounds read low 1.04 | S. cerevisiae deletion strains, locus YNL322C, strain KRE1 (second series), active compounds read low 0.99 | S. cerevisiae deletion strains, locus YNR049C, strain mso1, active compounds read low 0.99 | S. cerevisiae deletion strains, locus YNR052C, strain pop2, active compounds read low 1.01 | S. cerevisiae deletion strains, locus YOL006C, strain TOP1, active compounds read low 1.07 | S. cerevisiae deletion strains, locus YOL012C, strain htz1 1.12 | S. cerevisiae deletion strains, locus YOL147C, strain pex11, active compounds read low 1.02 | S. cerevisiae deletion strains, locus YOR001W, strain rrp6, active compounds read low 0.946 | S. cerevisiae deletion strains, locus YOR061W, strain CKA2, active compounds read low 1.01 | S. cerevisiae deletion strains, locus YOR069W, strain VPS5, active compounds read low 1.01 | S. cerevisiae deletion strains, locus YOR070C, strain gyp1, active compounds read low 0.975 | S. cerevisiae deletion strains, locus YOR080W, strain dia2, active compounds read low 0.992 | S. cerevisiae deletion strains, locus YOR083W, strain WHI5, active compounds read low 0.995 | S. cerevisiae deletion strains, locus YOR106W, strain vam3, active compounds read low 1.01 | S. cerevisiae deletion strains, locus YOR136W, strain idh2, active compounds read low 1.03 | S. cerevisiae deletion strains, locus YOR144C, strain elg1, active compounds read low 1.02 | S. cerevisiae deletion strains, locus YOR184W, strain ser1, active compounds read low 1.01 | S. cerevisiae deletion strains, locus YOR231W, strain MKK1, active compounds read low 0.996 | S. cerevisiae deletion strains, locus YOR265W, strain rbl2, active compounds read low 0.986 | S. cerevisiae deletion strains, locus YOR270C, strain vph1, active compounds read low 0.984 | S. cerevisiae deletion strains, locus YOR290C, strain snf2, active compounds read low 0.998 | S. cerevisiae deletion strains, locus YOR316C, strain cot1, active compounds read low 1.03 | S. cerevisiae deletion strains, locus YPL051W, strain arl3, active compounds read low 0.998 | S. cerevisiae deletion strains, locus YPL078C, strain atp4, active compounds read low 0.993 | S. cerevisiae deletion strains, locus YPL106C, strain sse1, active compounds read low 1.09 | S. cerevisiae deletion strains, locus YPL240C, strain hsp82, active compounds read low 1.01 | S. cerevisiae deletion strains, locus YPL241C, strain CIN2, active compounds read low 0.995 | S. cerevisiae deletion strains, locus YPL256C, strain CLN2, active compounds read low 1.07 | S. cerevisiae deletion strains, locus YPR119W, strain clb2, active compounds read low 1.03 | S. cerevisiae deletion strains, locus YPR141C, strain kar3, active compounds read low 1.04 | S. cerevisiae deletion strains, locus YPR163C, strain tif3, active compounds read low 1.03 | S. cerevisiae deletion strains, locus YPR167C, strain met16, active compounds read low 1.02 | S. cerevisiae deletion strains, strain wtn01, active compounds read low 1.01 | S. cerevisiae strains, strain wild type, active compounds read low 1
